Data from PubChem BioAssay (Tox21).
Where “and” joins values, the source holds several entries; their conditions need not be identical. Equal values may be shown once. Inconclusive results are not listed. Where a call stands in place of a potency, no number is given. Calls of active or inactive are those of the source. The call rests on the fitted dose curve; in most records, active means well fitted cell-killing curve with a large enough effect in the repeat runs; inconclusive means weak or mixed curves, or effect the other way; inactive means flat fitted curve, though single readings scatter.

Assays:
[1] = cAMP Responsive Elements (CRE) small molecule antagonists, cell-based qHTS assay: qHTS cell viability counter screen (AID 2060913); further: nearly all actives have a fitted effect of over 40% in size
In short: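 Cytotoxicity read in the same wells as the CRE-bla HEK293T antagonist assay: after 3 h compound with 0.25 uM NKH477 final and 2 h beta-lactamase substrate, CellTiter-Glo luminescence measured.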

[2] = cAMP Responsive Elements (CRE) small molecule agonists, cell-based qHTS assay: qHTS cell viability counter screen (AID 2060914);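 further: viability read after 3 h of compound exposure; nearly all actives have a fitted effect of over 50% in size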
In short: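 Cytotoxicity counter screen multiplexed with the CRE-bla reporter assay in HEK 293T cells: 3 h compound exposure at 37 °C, followed by CellTiter-Glo luminescence measured in the same wells.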
Potency means the concentration at half of the fitted maximal effect.

Structure (SMILES)	Potency [1]	Potency [2]
CCC(Cl)[N+](=O)[O-] (stereo not given)	inactive	inactive
CC1CN1 (stereo not given)	inactive	inactive
O.O.O.O.O.O.O=S(=O)([O-])[O-].[Ni+2]	inactive	inactive
Cl/C=C\C[N+]12CN3CN(CN(C3)C1)C2	inactive	inactive
CCC(Br)(CC)C(=O)NC(N)=O	inactive	inactive
O=C1CCCN1	inactive	inactive
CC(N)=S	inactive	inactive
C=Cc1cccc(CCl)c1	inactive	inactive
COc1ccc(C=O)cc1OC	inactive	inactive
CCNC(=O)NC(=O)/C(C#N)=N/OC	inactive	inactive
ClC(Br)Br	inactive	inactive
Nc1ccc2c(c1)Cc1ccccc1-2	inactive	inactive
CCCOc1nn(C(=O)NS(=O)(=O)c2ccccc2C(=O)OC)c(=O)n1C	inactive	inactive
CC[C@@H](CO)NC(=O)[C@@H]1C=C2c3cccc4[nH]cc(c34)C[C@H]2N(C)C1	inactive	inactive
N#CN=C(N)N	inactive	inactive
C[C@]1(O)CC[C@H]2[C@@H]3CCC4=CC(=O)CC[C@]4(C)[C@@]3(F)[C@@H](O)C[C@@]21C	inactive	inactive
Nc1ccc(Cl)cc1C(=O)c1ccccc1F	inactive	inactive
O=C(Cl)C(Cl)(Cl)Cl	inactive	inactive
COc1ccccc1N	inactive	inactive
O=C1CC(=O)NC(=O)N1	inactive	inactive
CNC(=O)CSP(=O)(OC)OC	inactive	inactive
CCC1(CC)C(=O)NC(=O)NC1=O	inactive	inactive
O=c1[nH]c2ccccc2n1C1CCN(CCCC(c2ccc(F)cc2)c2ccc(F)cc2)CC1	inactive	inactive
CNC(=O)O/N=C/C(C)(C)S(C)=O (stereo not given)	inactive	inactive

Structure (SMILES)	Potency [1]	Potency [2]
[O-][Cl+]O	inactive	inactive
Oc1ccc2[nH]cc(CCCCN3CC=C(c4ccccc4)CC3)c2c1	inactive	inactive
Cc1cccc(N)c1N	inactive	inactive
S=C=Nc1ccccc1	inactive	inactive
CC(=O)O.CC(=O)O.CC(=O)O.CC(=O)O.CC(=O)O.CC(=O)O.CC(=O)O.O.O.[Cr].[Cr].[Cr]	inactive	inactive
Cc1c(COC(=O)[C@@H]2[C@H](/C=C(\Cl)C(F)(F)F)C2(C)C)cccc1-c1ccccc1	inactive	inactive
Cc1cnc[nH]1	inactive	inactive
O=C(O)CCCc1ccc(N(CCCl)CCCl)cc1	inactive	inactive
CNN	inactive	inactive
CN(C)c1ccc(N(C)C)cc1	inactive	inactive
CCCCn1cc[n+](C)c1	inactive	inactive
Cn1c(N)nc2c3cccnc3ccc21	inactive	inactive
ClC1C(Cl)C(Cl)C(Cl)C(Cl)C1Cl (stereo not given)	inactive	inactive
N#Cc1ccncc1	inactive	inactive
C[C@@H]1CC2=CC(=O)CC[C@@H]2[C@H]2CC[C@@]3(C)[C@@H](CC[C@]3(C)O)[C@@H]21	inactive	inactive
COP(=S)(OC)Oc1cc(Cl)c(Cl)cc1Cl	inactive	inactive
CC[C@]1(O)CC[C@H]2[C@@H]3CCC4=CCCC[C@@H]4[C@H]3CC[C@@]21C	inactive	inactive
COc1ccc(Cc2nccc3cc(OC)c(OC)cc23)cc1OC	inactive	inactive
C=CC#N	inactive	inactive
CC(=O)C(Cl)C(=O)N(C)C (stereo not given)	inactive	inactive
CN(C)[C@@H]1C(=O)C(C(N)=O)=C(O)[C@@]2(O)C(=O)C3=C(O)c4c(O)cccc4[C@@](C)(O)[C@H]3[C@H](O)[C@@H]12	inactive	inactive
O=P(OCCCl)(OCCCl)OCCCl	inactive	inactive
O=C(O)C(F)(F)C(F)(F)C(F)(F)C(F)(F)C(F)(F)C(F)(F)C(F)(F)C(F)(F)C(F)(F)F	inactive	inactive
COc1ccc(C(O)(c2cncnc2)C2CC2)cc1 (stereo not given)	inactive	inactive

Structure (SMILES)	Potency [1]	Potency [2]
CC(=[OH+])/C=C(/C)[O-].CC(=[OH+])/C=C(\C)[O-].CC(=[OH+])/C=C(\C)[O-].[Fe]	inactive	inactive
CCC(C)Cl (stereo not given)	inactive	inactive
Cc1cc(C)nc(Nc2ccccc2)n1	inactive	inactive
N#Cc1c[nH]cc1-c1cccc2c1OC(F)(F)O2	inactive	inactive
Cc1cccc(N=Nc2ccc(N(C)C)cc2)c1	inactive	inactive
C=C(C)[C@@H]1CC=C(C=O)CC1	inactive	inactive
CC/C(=N\OC/C=C/Cl)C1=C(O)CC(C2CCOCC2)CC1=O (stereo not given)	inactive	inactive
O=C(O)c1ccc2[nH]cc(CCCCN3CC=C(c4ccccc4)CC3)c2c1	inactive	inactive
COc1ccc(-c2ccccc2)cc1NNC(=O)OC(C)C	inactive	inactive
OC[C@@H](O)[C@H]1O[C@@H]2O[C@H](C(Cl)(Cl)Cl)O[C@@H]2[C@H]1O	inactive	inactive
C=CCCl	inactive	inactive
CCC[CH2][Sn]([Cl])([Cl])[CH2]CCC	17.4 µM (active) and 18 µM (active)	31 µM (active) and 30.6 µM (active)
CNC(=S)S	inactive	inactive
CCN(CC)N=O	inactive	inactive
[As]#[In]	inactive	2.17 µM (active)
COc1cc(OC)nc(Oc2cccc(Oc3nc(OC)cc(OC)n3)c2C(=O)O)n1	inactive	inactive
O=[N+]([O-])/N=C1\NCCN1Cc1ccc(Cl)nc1	inactive	inactive
ClC(Cl)=C(Cl)C(Cl)=C(Cl)Cl	inactive	inactive
CSc1nc(N=[N+]=[N-])nc(NC(C)C)n1	inactive	inactive
ClCc1cccnc1	inactive	inactive
C=CCc1ccccc1O	inactive	inactive
Cc1cc(O)ccc1Cl	inactive	inactive
OCC(Br)CBr (stereo not given)	inactive	inactive
Cc1ccc([N+](=O)[O-])cc1	inactive	inactive

Structure (SMILES)	Potency [1]	Potency [2]
CCOC(=O)NC(O)C(Cl)(Cl)Cl (stereo not given)	inactive	inactive
ClCC(Br)CBr (stereo not given)	inactive	inactive
Cc1cnc2c(C(=O)O)c(Cl)ccc2c1	inactive	inactive
N#CCC#N	inactive	inactive
CC[n+]1ccccc1	inactive	inactive
N#CC(C#N)=C(C#N)C#N	inactive	inactive
CN1[C@@H]2CC[C@H]1CC(O)C2 (stereo not given in full)	inactive	inactive
CCOC(=O)CC(=O)CCl	inactive	inactive
CSC(C)(C)/C=N/O	inactive	inactive
CC(=O)/C=C/c1ccc2c(c1)OCO2	inactive	inactive
CN(C)CCc1c[nH]c2cccc(OP(=O)(O)O)c12	inactive	inactive
C=C(C)CCl	inactive	inactive
Cc1c([N+](=O)[O-])c(C)c([N+](=O)[O-])c(C(C)(C)C)c1[N+](=O)[O-]	inactive	inactive
NCCOS(=O)(=O)O	inactive	inactive
CC(C)=CC1C(C(=O)OCN2C(=O)C3=C(CCCC3)C2=O)C1(C)C (stereo not given)	inactive	inactive
O=c1oc2ccccc2c(O)c1Cc1c(O)c2ccccc2oc1=O	inactive	inactive
ClC1=C(Cl)[C@]2(Cl)[C@@H]3[C@@H](Cl)[C@@H](Cl)C[C@@H]3[C@@]1(Cl)C2(Cl)Cl	inactive	inactive
CCC[N+](=O)[O-]	inactive	inactive
CCCCCCCCCCCCCl	inactive	inactive
Clc1ccc(-c2ccccc2)cc1	inactive	inactive
CCCC[N+]1(C)CCCC1 (tested in a mixture with another compound)	inactive	inactive
Cc1cccc(Cc2cnc[nH]2)c1C	inactive	inactive
CCOP(=S)(OCC)SCSc1cc(Cl)ccc1Cl	inactive	inactive
CCOP(=O)(Sc1ccccc1)Sc1ccccc1	inactive	inactive

Structure (SMILES)	Potency [1]	Potency [2]
COC(=O)c1ccccc1S(=O)(=O)NC(=O)N(C)c1nc(C)nc(OC)n1	inactive	inactive
N#CC(Br)Br	inactive	inactive
C=CC(=O)NC(C)(C)CC(C)=O	inactive	inactive
CSSC	inactive	inactive
CC(C)CBr	inactive	inactive
COP(=S)(OC)Oc1ccc(S(N)(=O)=O)cc1	inactive	inactive
CCCCN(CC)C(=O)SCCC	inactive	inactive
C=CCc1ccc(OC(=O)Cc2ccccc2)c(OC)c1	inactive	inactive
Oc1ccc(Cl)cc1Cl	inactive	inactive
CCCN(CCC)C(=O)Cc1c(-c2ccc(Cl)cc2)nc2ccc(Cl)cn12	inactive	inactive
[Cl-].[Cl-].[Hg+2]	19.2 µM (active) and 8.63 µM (active)	21.6 µM (active) and 12.2 µM (active)
CC(C)(C)C(O)(CCc1ccc(Cl)cc1)Cn1cncn1 (stereo not given)	inactive	inactive
O=P(Oc1ccccc1)(Oc1ccccc1)Oc1ccccc1	inactive	inactive
COP(=O)(OC)OC	inactive	inactive
C[C@H]1CC[C@@H]2[C@@H](C)[C@H]3[C@H](C[C@H]4[C@@H]5CC=C6CC(O[C@@H]7O[C@H](CO)[C@H](O)[C@H](O[C@@H]8O[C@H](CO)[C@@H](O)[C@H](O)[C@H]8O)[C@H]7O[C@H]7O[C@@H](C)[C@H](O)[C@@H](O)[C@H]7O)CC[C@]6(C)[C@H]5CC[C@]34C)N2C1 (stereo not given in full)	inactive	inactive
CC1(C)[C@H](C(=O)O[C@H](C#N)c2cccc(Oc3ccccc3)c2)[C@@H]1C=C(Br)Br	inactive	inactive
N#CS	inactive	inactive
COP(=O)(OC)OC(Br)C(Cl)(Cl)Br (stereo not given)	inactive	inactive
CCN[C@@H](C)Cc1cccc(C(F)(F)F)c1	inactive	inactive
C[C@H]1C(=O)O[C@@H]2CCN3CC=C(COC(=O)[C@](C)(O)[C@]1(C)O)[C@H]23	inactive	inactive
COS(=O)(=O)OC	inactive	inactive
O=NN(CCO)CCO	inactive	inactive
CCOP(=S)(OCC)Oc1ccc2c(C)c(Cl)c(=O)oc2c1	inactive	inactive
CCC(=O)C(CCN(C)C)(c1ccccc1)c1ccccc1	inactive	inactive
